The values below come from PubChem BioAssay (Tox21).

Several values for one entry are separate records, joined by “and”; a condition that tells them apart may be missing. Identical values can stand only once. Values without a mark were called inactive. Results filed as inconclusive are left out. Activity calls are given as the source filed them. Unless noted, calls come from the whole dose curve; as a rule, active = well fitted curve in the direction sought with a large enough effect in the repeat runs; inconclusive = weak or mixed curves; inactive = no such curve, though single readings can be large; an effect the other way counts as inactive or inconclusive.

Assay [1] in a line: qHTS assay to identify small molecule agonists of the hypoxia (HIF-1) signaling pathway - cell viability counter screen (AID 1224844; calls by dose curve; note: nearly all actives have a fitted effect of over 50% in size). The method in brief:
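Multiplexed with the HRE beta-lactamase assay, this viability read used CellTiter-Glo luminescence (30 min, RT) on HRE-bla ME-180 cells treated 17 hrs with compounds in 0.5% dialyzed FBS medium.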
A general note: qHTS replaces the single test concentration by a dilution series.

Assay [2] is described as follows: qHTS assay to identify small molecule agonists of H2AX - cell viability counter screen (AID 1224847; calls by dose curve;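 note: wild-type CHO-K1 cells; top concentration of the series differs between compounds; nearly all actives have a fitted effect of over 30% in size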). The method in brief: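 CHO-K1 cells plated overnight at 37C, then exposed 3 h at 37C to compounds at 15 concentrations (0.76% DMSO final). Viability by CellTiter-Glo luminescence after 30 min at room temperature.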
Assay [3] in a line: qHTS RealTime-Glo MT Cell Viability Assay in HEK293 cells - 32 hour (AID 1224868). For activity change, negative = cytotoxic: top concentration of the series differs between compounds. Note: nearly all actives have a fitted effect of over 50% in size. Note: potency is the fitted concentration of half-maximal effect. Put shortly: (§1)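 Reads taken at 0, 8, 16, 24, 32 and 40 h from the same wells. HEK293 cells (600/well) carried RealTime-Glo reagents from seeding, with compound added after a 5 h settle at 37 C.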
Assay [4] is described as follows: A CellTox Green Cytotoxicity Assay to monitor cytotoxicity in HEK293 cells - 0 hour (AID 1224869). Note: nearly all actives have a fitted effect of over 50% in size. The method in brief: (§2)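 Seeding of HEK293 cells together with cytotoxicity dye preceded a 5 h incubation at 37 C/5% CO2. Test compounds in DMSO were then added and fluorescence monitored across 40 h.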
Assay [5] is described as follows: qHTS RealTime-Glo MT Cell Viability Assay in HepG2 cells - 40 hour (AID 1224870). Note: nearly all actives have a fitted effect of over 50% in size. The method in brief:
(§3)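 Real-time viability: cells seeded at 600 per well together with NanoLuc and cell-permeant prosubstrate, compounds added after 5 h incubation. Luminescence tracked at 0, 8, 16, 24, 32 and 40 h of exposure.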

A short description of assay [6]: A CellTox Green Cytotoxicity Assay to monitor cytotoxicity in HEK293 cells - 40 hour (AID 1224871). Note: nearly all actives have a fitted effect of over 45% in size. Note: potency is the fitted concentration of half-maximal effect. The method in brief: as §2
A short description of assay [7]: qHTS RealTime-Glo MT Cell Viability Assay in HEK293 cells - 16 hour (AID 1224872). For activity change, negative = cytotoxicity: top concentration of the series differs between compounds. Note: nearly all actives have a fitted effect of over 50% in size. Note: potency is the fitted concentration of half-maximal effect. Put shortly:
as §1

A short description of assay [8]: qHTS RealTime-Glo MT Cell Viability Assay in HepG2 cells - 8 hour (AID 1224873). Note: nearly all actives have a fitted effect of over 55% in size. The method in brief:
as §3

Assay [9] can be described thus: qHTS RealTime-Glo MT Cell Viability Assay in HEK293 cells - 40 hour (AID 1224874). Note: nearly all actives have a fitted effect of over 50% in size. Note: potency is the fitted concentration of half-maximal effect. The following applies: RealTime-Glo luminescence; max response: stronger effect = lower value. Put shortly: (§4)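 Tox21 screen in HEK293 using RealTime-Glo MT chemistry, with cells and reagent co-dispensed. Luminescence proportional to viable cell number was captured at intervals during 40 h compound exposure at 37 C.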

Assay [10] in a line: A CellTox Green Cytotoxicity Assay to monitor cytotoxicity in HEK293 cells - 24 hour (AID 1224875). Note: nearly all actives have a fitted effect of over 45% in size. Put shortly:
as §2

The nature of assay [11]: A CellTox Green Cytotoxicity Assay to monitor cytotoxicity in HepG2 cells - 16 hour (AID 1224876). Note: nearly all actives have a fitted effect of over 45% in size. Put shortly:
(§5)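 Nonlytic assay: viable cells exclude the dye, so fluorescence scales with cell death. HepG2 at 600 cells/well, compounds added after 5 h, signal read across 40 h.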

The nature of assay [12]: qHTS RealTime-Glo MT Cell Viability Assay in HepG2 cells - 32 hour (AID 1224877). Note: nearly all actives have a fitted effect of over 55% in size. Note: potency is the fitted concentration of half-maximal effect. The method in brief: (§6)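 HepG2 suspension premixed with RealTime-Glo reagents is plated at 600 cells per well and left 5 h at 37 C/5% CO2. Compounds in DMSO then go in, and bioluminescence reflecting viable cell number is recorded over 40 h.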
A short description of assay [13]: A CellTox Green Cytotoxicity Assay to monitor cytotoxicity in HepG2 cells - 24 hour (AID 1224878). Note: nearly all actives have a fitted effect of over 45% in size. Note: potency is the fitted concentration of half-maximal effect. The method in brief:
as §5

Assay [14] in a line: A CellTox Green Cytotoxicity Assay to monitor cytotoxicity in HepG2 cells - 40 hour (AID 1224879). Note: nearly all actives have a fitted effect of over 40% in size. Note: potency is the fitted concentration of half-maximal effect. Put shortly: as §5
Assay [15] in a line: qHTS RealTime-Glo MT Cell Viability Assay in HEK293 cells - 0 hour (AID 1224880). The method in brief:
as §4

A short description of assay [16]: qHTS assay to identify small molecule agonists of the hypoxia (HIF-1) signaling pathway (AID 1224846; active = well fitted activation curve with a large enough effect in the signal ratio in the repeat runs, not every such curve was filed as active; the % refers to the signal ratio). The method in brief: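 Hypoxia-pathway activation was scored as increased beta-lactamase from an HRE-controlled reporter in ME-180 cells; plated at 2,000 cells per well with 0.5% dialyzed FBS, they were exposed 17 hrs to compounds and then given CCF4-AM.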
A short description of assay [17]: qHTS RealTime-Glo MT Cell Viability Assay in HepG2 cells - 24 hour (AID 1224867). Note: nearly all actives have a fitted effect of over 50% in size. Note: potency is the fitted concentration of half-maximal effect. Put shortly: as §6
Assay [18] in a line: qHTS assay to identify small molecule agonists of H2AX (AID 1224845; active = well fitted activation curve with a large enough effect in the signal ratio in the repeat runs, not every such curve was filed as active; the % refers to the signal ratio; note: potency is the fitted concentration of half-maximal effect). Put shortly: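 Phospho-H2AX Ser139 measured by HTRF (ex 320 nm; em 665 and 620 nm) after 24 hr antibody incubation. Compounds, 15 concentrations, 0.76% DMSO, were applied to CHO-K1 cells for 3hr at 37C before lysis.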
The nature of assay [19]: qHTS assay to identify small molecule antagonists of the estrogen related receptor (ERR) signaling pathway from Tox21 library (AID 1224848). Note: nearly all actives have a fitted effect of over 50% in size. Note: potency is the fitted concentration of half-maximal effect. Put shortly:
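Antagonist-mode screen of the Tox21 10K library in an NTP-provided ERR reporter cell line; 18 h compound exposure at 37 C, luminescence measured with ONE-Glo.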

Assay [20] in a line: qHTS assay to identify small molecule agonists of the estrogen related receptor (ERR) signaling pathway from Tox21 library (AID 1224849; calls by dose curve; note: nearly all actives have a fitted effect of over 15% in size). The settings on record: ERR reporter cell line, ONE-Glo luciferase, 18 h; at 92.4 µM (top of the series) unless noted. The method in brief: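 Six hours post-seeding at 37 C/5% CO2, ERR cells receive DMSO-solubilised compounds; after 18 h at 37 C, ONE-Glo reagent is applied and luminescence recorded.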
% is set by controls: 0 for no effect and ±100 for the full control effect.

For `O=C1OC(CN2CCOCC2)CN1/N=C/c1ccc([N+](=O)[O-])o1` (stereo not drawn), the Potency entry in assay [1], in assay [2], in assay [3], in [4], in [5] and in assay [6] was “inactive” in each case. For the same molecule, the Potency result in assay [7], in [8], in assay [10], in assay [11], in assay [12] and in assay [13] was “inactive” in each case. For the same molecule, the Potency result in [14] and in [15] was “inactive” throughout. In addition, the max response in assay [9] was -0.929%.

With `CN(C)c1ccc(/C=C/c2ccc([N+](=O)[O-])cc2)cc1`, the activity change, negative = cytotoxicity in assay [1] was -6.06% [at 6.97 µM]; in assay [17] it was -7.57% [at 6.97 µM]; in [7], -4.94% [at 6.97 µM]; in [15], -5.79% [at 6.97 µM]. Further, the activation in [16] is -1.48% [at 7.01 µM]. The activity change, negative = cytotoxic is -5.7% [at 6.97 µM] in assay [3], -1.99% [at 6.97 µM] in assay [5] and -4.75% [at 6.97 µM] in assay [12]. Further, the viability change, negative = cytotoxic in [8] was -4.05% [at 6.97 µM]. Moreover, the max response in assay [9] is -4.38%. The cytotoxicity increase was 19.5% [at 6.97 µM] in [11] and 16.3% [at 6.97 µM] in assay [14]. In assay [13], the cytotoxicity is 17.5% [at 6.97 µM].

Turning to `COc1cc2c(cc1OC)C(C(C(=O)N(CCc1ccc(OC)c(OC)c1OC)CCc1ccc(OC)c(OC)c1OC)c1ccccc1)=NCC2` (stereo not drawn), the Potency entry in assay [18], in assay [16], in [2], in assay [4], in [6] and in assay [10] was “inactive” each time. Also, the Potency entry in [11], in [13] and in assay [14] was “inactive” in each case. The Potency in assay [19] was 26.6 µM (active); in assay [3], 3.38 µM (active); in assay [7], 3.01 µM (active); in assay [9], 3.38 µM (active). The activity change, positive = activation in [20] is -49.6% [at 42.5 µM].

With `CN1CCC(=C2c3ccccc3Sc3ccccc32)CC1`, the Potency result in assay [18], in assay [2], in [19], in [17], in assay [4] and in assay [5] was “inactive” each time. For the same molecule, the Potency result in [7] and in assay [10] was “inactive” throughout. Also, in [20], the activity change, positive = activation is 1.79% [at 42.5 µM]. The Potency in assay [13] and in assay [14] was 23.9 µM (active) throughout.

In the case of `C=CC(=O)OCCOCCOCCOCCOC(=O)C=C`, the Potency in assay [18] is 50.8 µM (active) and 50 µM (active); in [17] it was 43.2 µM (active); in assay [3] it was 34.8 µM (active) and 24.3 µM (active); in [6], 49.2 µM (active) and 48.5 µM (active); in assay [9], 31.1 µM (active) and 19.3 µM (active); in [12], 48.5 µM (active). In assay [14], the Potency is 24.7 µM (active) and 13.7 µM (active). Moreover, the Potency result in [4], in assay [10], in assay [11] and in assay [13] was “inactive” each time.

Take `CCC(CC)Nc1ccc(C)c(C)c1`: the Potency result in assay [18], in [16], in assay [2], in assay [17], in [3] and in assay [4] was “inactive” in each case. For the same molecule, the Potency entry in assay [5], in [6], in assay [7], in assay [8], in [10] and in assay [11] was “inactive” in each case. The Potency result in assay [12] and in assay [14] was “inactive” throughout. Moreover, the max response in assay [9] is 12.5%.

As for `O=C(OCCc1ccccc1)c1ccccc1`, the Potency entry in assay [18], in assay [17], in assay [3], in assay [5], in [6] and in assay [7] was “inactive” throughout. For the same molecule, the Potency entry in [8], in [10], in [11], in assay [12], in assay [13] and in assay [14] was “inactive” in each case. Moreover, the Potency entry in assay [15] was “inactive”. Further, the max response in assay [9] is -19.4%.
